In ChEMBL document CHEMBL1157539, “Thousands of chemical starting points for antimalarial lead identification” (Nature, 2010):

Legend:
Format in all cases: functional
[1] = test system: Plasmodium falciparum; assay: GSK_TCMDC: Inhibition of Plasmodium falciparum 3D7 in whole red blood cells, using parasite LDH activity as an index of growth. Test compounds present at 2uM
[2] = test system: Plasmodium falciparum; assay: GSK_TCMDC: Inhibition of Plasmodium falciparum Dd2 in whole red blood cells, using parasite LDH activity as an index of growth. Test compounds present at 2uM
[3] = test system: HepG2; assay: GSK_TCMDC: Percent inhibition of human HepG2 cell line. Test compounds present at 10uM.

SMILES | Inhibition [1] | Inhibition [2] | Inhibition [3]
O=C(N[C@@H](Cc1ccccc1)[C@H](O)CNCCC(F)(F)F)c1cccc(OCC2CC2)c1 | 98% | 95% | 0%
COCCn1c(Sc2ncnc3sccc23)nc2ccccc21 | 95% | 72% | 0%
CC12CN3CC(C)(CN(C1)C3c1cc(Br)ccc1O)C2O (stereo not drawn) | 98% | 2% | 5%
Cc1ncc([N+](=O)[O-])n1CCOC(=O)NC(Nc1ccc(Br)cc1)C(Cl)(Cl)Cl (stereo not drawn) | 99% | 100% | 0%
Cc1ccc(C(=O)Nc2ccc(Nc3ccnc4cc(-c5nccs5)ccc34)cc2O)cc1.Cl | 100% | 100% | 100%
Cc1cc(NC2CCCC2)nc(Nc2ccccc2)n1 | 100% | 75% | 26%
NCC1CCCN1Cc1ccc(-c2cccc(-c3nc4cc(C(F)(F)F)ccc4[nH]3)c2)cc1.O=C(O)C(F)(F)F (stereo not drawn) | 99% | 97% | 24%
COc1cc2nc(N3CCC(CNC(=O)c4ccc(-c5ccc(C(F)(F)F)cc5)cc4)CC3)nc(N)c2cc1OC | 100% | 100% | 94%
CS(=O)(=O)Nc1cccc(-c2cnc3[nH]cc(-c4ccc(C(=O)O)cc4)c3c2)c1 | 98% | 82% | 0%
FC(F)(F)c1ccc2[nH]c(-c3ccc(-c4cccc(CNCCN5CCNCC5)c4)s3)nc2c1.O=C(O)C(F)(F)F | 91% | 39% | 22%
Cc1[nH]c(C)c(-c2ccc(OCCOc3ccc(C(F)(F)F)cn3)cc2)c(=O)c1Br | 97% | 97% | 25%
Cc1cccc2nc(-c3ccc(-c4cccc(NC(=O)Nc5ccc(Cl)c(Cl)c5)c4)s3)[nH]c12 | 100% | 36% | 46%
CN1CCN(c2ccnc3ccc(NC(=O)Cc4ccc(Br)c5ccccc45)cc23)CC1 | 96% | 99% | 8%
CCN1CCc2nc3ccccc3c(C(=O)Nc3ccc(C#N)cc3)c2C1 | 99% | 72% | 24%
Cc1cc(NCc2ccccc2)nc(NCc2ccccc2)n1 | 91% | 18% | 21%
Cc1cccc2nc(-c3ccc(-c4cccc(CNC5CCN(C)CC5)c4)s3)[nH]c12.O=C(O)C(F)(F)F | 98% | 73% | 21%
Br.COc1ccc(OC)c2c1CCN(C)C2Cc1cccc2ccccc12 (stereo not drawn) | 91% | 79% | 13%
CC(C)(CN1CCCC1)CN(Cc1ccc(-c2ccc(C(F)(F)F)cc2)cc1)C(=O)Cn1c(CCc2cccc(F)c2F)nc(=O)c2ccccc21.O=C(O)C(O)C(O)C(=O)O | 97% | 64% | 57%
FC(F)(F)c1ccc2[nH]c(-c3ccc(-c4ccc(CN5CCN(c6ccncc6)CC5)cc4)cc3)nc2c1.O=C(O)C(F)(F)F | 100% | 99% | 91%
CC(C)NC(=N)NN=Cc1ccc(Cl)c(Cl)c1 | 100% | 12% | 0%
O=C(Nc1ccc(Oc2ccccc2)cc1)N1CCC(CCN2CCC(c3c[nH]c4ccccc34)CC2)CC1 | 100% | 36% | 42%

SMILES | Inhibition [1] | Inhibition [2] | Inhibition [3]
Cc1nc(-c2ccncc2)sc1C(=O)Nc1ccc(Cl)cc1C(=O)Nc1ccc(Cl)cc1 | 98% | 47% | 2%
CN(C)CCOc1ccc(N2CCN(CCCCNC(=O)c3ccc(NC(=O)c4ccc(Cl)cc4)cc3)CC2)cc1 | 99% | 98% | 13%
CCN(CC)c1ccc(NC(=S)NC2CCN(CCCCCNC(=O)/C=C/c3ccc(Cl)c(Cl)c3)CC2)cc1 | 100% | 58% | 16%
O=C(Nc1nc(-c2ccccn2)cc2ccccc12)c1cccc(Cl)c1 | 96% | 72% | 59%
O=C(NCCCCN1CCC(c2ccc3c(c2OCC(O)c2ccc(Cl)cc2)CCCC3)CC1)c1ccc(-c2ccc(C(F)(F)F)cc2)cc1 (stereo not drawn) | 89% | 67% | 100%
CC(C)c1ccc(Nc2nc(NCCc3c[nH]cn3)nc(NCc3ccccc3)n2)cc1 | 98% | 2% | 1%
O=S(=O)(c1ccc(Oc2ccccc2)cc1)N(CCC(O)(C(F)(F)F)C(F)(F)F)Cc1cccc(O)c1 | 100% | 99% | 0%
O=C(/C=C/c1ccc(I)cc1)NCCCCCN1CCC(c2c[nH]c3ccc(O)cc23)CC1 | 97% | 1% | 14%
O=C(Nc1ccc(-c2cccc(-c3nc4ccccc4[nH]3)c2)cc1)Nc1ccsc1 | 100% | 90% | 56%
CC(C)CCN1CCCN(Cc2cccc(NC(=O)c3cc4ccccc4s3)c2)CC1.O=C(O)C(F)(F)F | 96% | 8% | 34%
O=C(c1ccc(Br)o1)N1N=C(c2cccs2)CC1c1ccc(Br)cc1 (stereo not drawn) | 96% | 45% | 5%
N=C(N)NC(=O)Nc1cc(Cl)c(Br)c(Cl)c1 | 100% | 100% | 6%
CCN(CCCN1CCCCC1)c1cc(C)nc(Nc2cc(F)cc(F)c2)n1.O=C(O)C(F)(F)F | 100% | 64% | 15%
CC(C)(C)C(=O)Nc1c(-c2cc(=O)oc3cc4c(cc23)CCC4)oc2ccccc12 | 100% | 100% | 0%
COc1ccc2ncc(F)c(CCN3CC(O)C(CNCc4ccc(F)cc4)C3)c2n1.Cl (stereo not drawn) | 93% | 21% | 38%
CCN1CCC(N(Cc2ccc(-c3ccc(C(F)(F)F)cc3)cc2)C(=O)Cn2c(CCc3cccc(F)c3F)cc(=O)c3ccc(OCc4ccccc4)cc32)CC1.O=C(O)C(O)C(O)C(=O)O | 100% | 86% | 60%
O=C(Nc1ccc(Oc2cccnc2)cc1)C1CCN(Cc2cc(Cl)ccc2O)CC1 | 83% | 1% | 37%
O=C(NC(Cc1ccccc1)C(=O)O)c1cc(=O)c2ccccc2o1 (stereo not drawn) | 99% | 10% | 53%
CC1CCc2sc(-c3nnc(SC(C)C(=O)NC4CC4)o3)cc2C1 (stereo not drawn) | 83% | 69% | 5%
CS(=O)(=O)c1ccc2[nH]c(-c3cc(-c4ccc(OCCN5CCOCC5)cc4)cnc3N)nc2c1.O=C(O)C(F)(F)F | 100% | 99% | 43%
CC(C)(C)c1cc2cc(Nc3ccnc4cc(-c5nccs5)ccc34)ccc2[nH]1.Cl | 100% | 97% | 5%

SMILES | Inhibition [1] | Inhibition [2] | Inhibition [3]
O=C(NC1CC1)c1ccc(N2CCC(COc3cccc(F)c3)CC2)nc1 | 89% | 88% | 0%
O=C(O)C(F)(F)F.O=S(=O)(NCCN1CCCC1)c1ccc(-c2cccc(CNCc3ccc(F)cc3)c2)cc1F | 97% | 36% | 43%
CC(C)CNC(=O)c1ccnc(-c2ccc(CNCCCc3ccccc3)cc2)c1.O=C(O)C(F)(F)F | 99% | 22% | 12%
CS(=O)(=O)c1ccc2nc(NC(=O)c3csnn3)sc2c1 | 90% | 95% | 3%
O=C(Nc1cccc(-c2nn3ccccc3c2-c2ccnc(Nc3ccccc3)n2)c1)c1cc(F)ccc1F | 98% | 75% | 8%
CN1CCC(NCc2cccc(-c3cccc(-c4nc5cc(C(F)(F)F)ccc5[nH]4)c3)c2)CC1.O=C(O)C(F)(F)F | 100% | 100% | 35%
c1ccc(Oc2ccc(Nc3ccnc(Nc4cccc(CNCCCN5CCOCC5)c4)n3)cc2)cc1 | 100% | 50% | 0%
O=C(NCCN1CCC(NC(=O)c2ccc(-c3ccccn3)s2)CC1)c1cccc(C(F)(F)F)c1.O=C(O)C(F)(F)F | 97% | 24% | 4%
O=C(Nc1ccc(Cl)c(C(F)(F)F)c1)Nc1ccc(Cl)c(C(F)(F)F)c1 | 94% | 96% | 1%
CCNc1cc(C(=O)N[C@@H](Cc2ccccc2)[C@H](O)CNCc2cccc(OC)c2C)cc(N2CCCCS2(=O)=O)c1.O=CO | 97% | 98% | 8%
Cc1cc(N)c2cc(NC(=O)/C=C/c3ccccc3Cl)ccc2n1 | 100% | 98% | 81%
O=C(NCCc1cccc(F)c1)c1ccc(N2CCN(c3ccncc3)CC2)cn1.O=C(O)C(F)(F)F | 94% | 7% | 4%
Cl.N#Cc1cccc(C(O)C2CN(CCC3CCCCC3)CCC2(O)c2ccccc2)c1 (stereo not drawn) | 98% | 100% | 0%
COc1ccc2c(=NN=Cc3cccc(Cl)c3)cc(C)[nH]c2c1 | 100% | 99% | 3%
O=C(c1ccc2ccccc2n1)N1CCCc2cc(Br)ccc21 | 97% | 74% | 19%
COc1ccc2nccc([C@@H](O)CN3CCC(NCc4cc5ccccn5n4)CC3)c2c1.O=C(O)C(=O)O | 99% | 18% | 7%
CC(C)C1c2ccc(O)cc2CC2C(=O)N(C3CCCCC3)C(=O)N21 (stereo not drawn) | 95% | 88% | 2%
CCCCOC(=O)C1=C(C)NC2=C(C(=O)CCC2)C1c1ccc(OC)c(Br)c1 (stereo not drawn) | 93% | 87% | 5%
CC(C)Nc1cc(C(=O)N[C@@H](Cc2ccccc2)[C@H](O)CNC(C)(C)c2cccc(C(F)(F)F)c2)cc(N2CCCCS2(=O)=O)c1.O=CO | 98% | 98% | 9%
